Compound activity deposited in PubChem BioAssay by National Center for Advancing Translational Sciences (NCATS).
Sampled rows, rich in hits. Any-hit rate of the full collection: about 0.74%.
LDHA inh = inhibitors of human lactate dehydrogenase A | P00338 | activity change, % (values are at about 110 or 230 µM) | purified LDHA, NADH/diaphorase-resazurin fluorescence; active compounds read low | 480,000 compounds, 0.15% hits; in the data active means activity change below about -30%; inconclusive means mostly about -25% to -30%;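 further: plate controls were DMSO wells for no effect and wells without enzyme for full effect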
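Resorufin fluorescence (ex540/em590), read at 0 and 20 min after diaphorase/resazurin addition, reports the NADH left after a 5 min room-temperature reaction of 2 nM human LDH5 with 0.06 mM NADH and 0.2 mM pyruvate.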
PINK1 expr mod = PINK1 expression modulation. PINK1 immunofluorescence, high-content cytometry, 24 h. Potency, µM (doses to about 76.6 µM), without a hit: at the highest dose activation (PINK1 increase), hits mostly activators. 410,000 compounds, 0.2% hits; active means well fitted activation curve with a large enough effect; inconclusive means small, poorly fitted or top-dose-only effect; cell line not stated here; further: potency means the concentration at half of the fitted maximal effect; % of control where 0% means no effect; nearly all actives have a fitted effect of over 65% in size
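PINK1 protein, normally rapidly degraded, was detected by immunofluorescence after 24 hour compound treatment of a stable cell line. Titration data (5 concentrations) came from laser-scanning cytometry, with CCCP-treated wells as controls.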
Vif-APOBEC3G blk = blocks the Vif interaction with human APOBEC3G; Potency, µM (highest dose often 46.1 µM), for the others: top-dose activity, negative = active, most hits filed as inhibitors; 410,000 compounds, 0.076% hits; Q9HC16; HeLa A3G-eYFP + Vif (tagged APOBEC3G with the HIV-1 protein that degrades it), YFP fluorescence, overnight; further: potency means the concentration at half of the fitted maximal effect; on the % scale 0 is the no-effect control and ±100 the full control effect; nearly all actives have a fitted effect of over 60% in size
Target sequence (Q9HC16 whole entry, looked up): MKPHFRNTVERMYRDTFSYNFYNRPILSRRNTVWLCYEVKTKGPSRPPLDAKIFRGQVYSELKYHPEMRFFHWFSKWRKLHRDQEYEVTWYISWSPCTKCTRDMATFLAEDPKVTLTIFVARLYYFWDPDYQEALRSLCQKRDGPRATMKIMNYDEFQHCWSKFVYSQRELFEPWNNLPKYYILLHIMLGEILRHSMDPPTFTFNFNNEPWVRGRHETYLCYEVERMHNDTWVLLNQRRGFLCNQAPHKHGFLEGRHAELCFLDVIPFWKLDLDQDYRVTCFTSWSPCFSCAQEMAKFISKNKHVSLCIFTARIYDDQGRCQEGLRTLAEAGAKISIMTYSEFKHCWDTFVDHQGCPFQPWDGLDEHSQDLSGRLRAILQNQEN
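HeLa cells stably expressing Vif and C-terminally eYFP-tagged A3G, seeded overnight at 37 deg C, then exposed to compound by pintool overnight at 37 deg C. Rise in yellow fluorescence (Ex 488/Em 500-530, Acumen) marks blocked Vif-driven A3G degradation.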
Vif-A3F inh = Vif-A3F binding inhibition. HeLa A3F-eYFP + Vif (tagged APOBEC3F with the HIV-1 protein that degrades it), YFP fluorescence increase. Potency, µM (top dose mostly 46.1 µM), for inactives: top-dose activity, negative = active. 390,000 compounds, 0.2% hits; further: potency means the concentration at half of the fitted maximal effect; % of control where 0% means no effect; nearly all actives have a fitted effect of over 65% in size
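Fluorescence increase (Ex 488/Em 500-530) after overnight compound treatment at 37 deg C flags inhibition of Vif-driven A3F-eYFP loss in stable HeLa A3F-eYFP/Vif cells seeded overnight beforehand.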
pAkt inh = Akt phosphorylation inhibition; 360,000 compounds, 0.32% hits; activity change, % for hits at 50 µM; Neuro2A IGF-stimulated pAkt S473 HTRF, 20 min; active compounds read low; in the data active means activity change below about -80%; inconclusive means mostly about -51% to -80%; further: on the % scale 0 is the no-effect control and ±100 the full control effect
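Neuro2A cells (4,500/well, DMEM with 0.5% FBS) were treated with compound at a single 50 µM final concentration, stimulated with 6 nM IGF for 20 min at 37 °C, and lysed. Phospho-Akt Ser473 was read by HTRF as 665/615 ratio ×10^4.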
GRP78 ERSR act = ER stress response induction in glioma; Potency, µM, for the others: at the top dose activation, actives largely listed as activators; AID 602332; 420,000 compounds, 0.02% hits; U87-MG GRP78 promoter luciferase reporter, 16 h; further: potency means the concentration at half of the fitted maximal effect; series mostly up to about 76 µM; % of control where 0% means no effect; nearly all actives have a fitted effect of over 35% in size
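Stably transfected U87-MG human glioma cells carrying a GRP78-based luminescent sensor were seeded at 1000 cells/well, pin-dosed with compounds and incubated 16 h. Luciferase reagent was then added, and end-point luminescence was read after 10 min at room temperature.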
An asterisk follows results filed as active; i = inactive; ? = inconclusive; nt = no result given; ! = not active in a repeat; [ ] = remark or other dose. Unless noted, the call rests on the fitted dose curve; in most records, active means well fitted curve in the direction sought with a large enough effect; inconclusive means small, poorly fitted or top-dose-only effect, or another doubt; inactive means no such curve, though single readings can be large; an effect the other way counts as inactive or inconclusive.

SMILES	LDHA inh	PINK1 expr mod	Vif-APOBEC3G blk	Vif-A3F inh	pAkt inh	GRP78 ERSR act
Cc1ccc(C)c(NC(=O)CSc2nnc(CSc3nc(C)cc(C)n3)n2Cc2ccco2)c1	-4	4%	3%	nt	-91%*	-2%
O=C(Nc1nc(-c2ccccn2)cs1)C1CCCC1	2	0%	-2%	7.1µM*	i	5%
Cc1ccc(C(C)C)c(Oc2ccc(C(=O)O)cc2)c1	0	nt	nt	nt	nt	nt
COc1cc(CCC(=O)NCc2ccoc2)cc(OC)c1	-4	nt	nt	nt	nt	nt
COc1ccc(NC(=O)CN(C)S(=O)(=O)c2cnc[nH]2)cc1OC	-6	1%	0%	-9%	i	-8%
COc1ccc(C2(c3ccc(F)cc3)CCCCC2)cc1	0	nt	nt	nt	nt	nt
O=S(=O)(Nc1nc2ccccc2nc1Nc1ccccc1)c1ccc2c(c1)OCCO2	4	nt	nt	nt	nt	nt
COC(=O)c1c(N)c(C#N)c2n1CCCCC2	1	8.9µM*	1%	-5%	i	-5%
O=C(Nc1ncc2c(n1)-c1ccccc1CC2)c1ccc(F)cc1	-4	-1%	0%	-2%	-120%*	-2%
Cn1c(C(=O)NCc2cccnc2)cc2sccc21	-6	7%[38.3 µM]	-2%	-1%	-83%*	-3%
O=C(Nc1cccc(Cl)c1)c1ccc(NCCCN2CCOCC2)c([N+](=O)[O-])c1	-7	2%	1%	-14%	i	-8%
CCOc1ccc(C(=O)CC2(O)C(=O)Nc3ccc(Cl)cc32)cc1 (stereo not drawn)	11	nt	nt	nt	nt	nt
COc1ccc(Br)cc1CN1CCCC(C(=O)N2CCCCC2)C1 (stereo not drawn)	?	-4%	-3%	-1%	i	-3%
O=C(COC(=O)c1cccnc1)Nc1ccccc1	-2	-1%	-2%	0%	i	-1%
CCn1c2ccc(OC)cc2c2nc3ccccc3nc21	-11	-2%	-18%	nt	i	-6%
COCCn1cnnc1SCc1ccc(Cl)cc1	-4	nt	nt	nt	nt	nt
CCCc1[nH]nc2c1C(Cc1ccccc1)C(C#N)=C(N)O2 (stereo not drawn)	-6	1%	0%	nt	-106%*	-3%
N#CC1=C(S)N(c2ccccc2)C2(CCCCC2)NC1=O	-9	2%	0%	2%	i	-1%
CC(=O)Nc1nc(C)c(C(C)=O)s1	-2	0%	0%	-3%	-106%*	-3%
CCc1ccc(Nc2cc(=O)n(C3CCCCC3)c(=O)[nH]2)cc1	1	28µM*	2%	-15%	i	-4%
FC(F)(F)c1cnc(NNC(=S)Nc2ccc(Cl)cc2)c(Cl)c1	-5	11µM*	-4%	-5%	i	-11%
FC(F)Sc1ccc(NC(=S)NCc2ccccc2)cc1	-7	14µM*	1%	2%	i	-3%
CCN(CC(=O)Nc1ccc(NC(C)=O)cc1)CC(=O)Nc1ccc(Cl)c(Cl)c1	-45*	3%	2%	-5%	i	-4%
CCOc1ccc(Cn2c3ccc(OC)cc3c3nc4ccccc4nc32)cc1	1	17%	?	11µM*	i	-7%
Cc1cccc(NC(=O)c2ccc(NCCc3ccccc3)c([N+](=O)[O-])c2)c1	-3	14µM*	-17%	?	i	-3%
SMILES	LDHA inh	PINK1 expr mod	Vif-APOBEC3G blk	Vif-A3F inh	pAkt inh	GRP78 ERSR act
CCOC(=O)CN1C(=O)C(C)(C)Oc2ccc(C(=O)NC(C)(C)CC)cc21	-17	0%	2%	6%	-111%*	-3%
COCCN1C(=O)C(=O)/C(=C(/O)c2ccc3c(c2)OCCO3)C12C(=O)N(C)c1ccccc12 (stereo not drawn)	-1	nt	nt	nt	nt	nt
O=C(COC(=O)c1ccc(Br)o1)NCCCc1ccccc1	-7	-2%	-1%	5%	i	-5%
CN(C(=O)COC(=O)c1ccc2c(c1)NC(=O)CS2)C1CCS(=O)(=O)C1 (stereo not drawn)	-5	1%	0%	-4%	-108%*	-4%
CCOP(=O)(c1ccccc1)C(O)c1ccccc1 (stereo not drawn)	0	2%	-9%	-3%	i	-6%
CCN1CC=C2C(C1)C(c1ccc(Cl)s1)C(C#N)=C(N)C2(C#N)C#N (stereo not drawn)	11	6.3µM*	-23%	?	i	-2%
Cc1ccc(NC(=O)c2nn(-c3ccccc3)c(=O)c3ccccc23)cc1S(=O)(=O)N(C)C	0	nt	nt	nt	nt	nt
Cc1ccc(S(=O)(=O)NC(=O)NCc2ccc3c(c2)OCO3)cc1	5	-1%	1%	-4%	-111%*	-5%
Cc1nn(-c2ccccc2)c2ncc(C(=O)c3cc(Cl)ccc3O)cc12	1	28µM*	-2%	9%	i	-4%
CCN(Cc1ccc(OC)c(F)c1)C(=O)Cn1cnc2c(cnn2C)c1=O	-16	nt	nt	nt	nt	nt
O=C(Cc1ccc(F)cc1)NCc1ccnc(OCc2ccccc2)c1	6	nt	nt	nt	nt	nt
CC(C)NC(=O)Cn1c(=O)n(-c2ccccc2)c(=O)c2sccc21	-41*	nt	nt	nt	nt	nt
N#C/C(=C\Nc1ccc2cn[nH]c2c1)c1nc(-c2ccccc2)cs1	3	2%	-21%	-27%	i	-4%
CCC1CCCCN1C(=O)Cn1c(=O)n(-c2ccc(F)c(C)c2)c(=O)c2sccc21 (stereo not drawn)	-39*	nt	nt	nt	nt	nt
COc1ccc(C(=O)Nc2nc(-c3ccc(Br)s3)ns2)cc1	-30*	nt	nt	nt	nt	nt
CCC1(C)CC(=O)N(c2ccc(F)c(Cl)c2)C(=O)C1	-3	0%	2%	?	i	-5%
COC(=O)c1cc(-c2ccc(OC)c(OC)c2)nc2onc(C(C)C)c12	13	nt	nt	nt	nt	nt
Cc1ccc2nc(C)cc(C(=O)OC(C)C(=O)NCC(C)C)c2c1 (stereo not drawn)	-30*	nt	nt	nt	nt	nt
Cn1c(N)c(-c2ccccc2)c2ccc([N+](=O)[O-])cc2c1=O	2	2%	8.9µM*	?	i	-6%
O=c1c(O)c(-c2cccs2)oc2ccccc12	-9	-5%[38.3 µM]	?	2.8µM*	i	7%
CN1/C(=C/c2cccc[n+]2CCO)Sc2ccccc21	?	0%	-8%	8%	i	-4%
CC(=O)c1cccc(OCc2coc(-c3ccc(Cl)cc3)n2)c1	1	nt	nt	nt	nt	nt
CC(NC(=S)Nc1cccc(C(F)(F)F)c1)C(C)(C)C (stereo not drawn)	1	?	1%	32µM*	i	-2%
N#Cc1ccccc1COc1ccc(C(=O)c2ccccc2)cc1	-13	nt	nt	nt	nt	nt
COc1ccc(C(=O)COC(=O)COc2ccc(F)cc2Cl)cc1OC	7	nt	nt	nt	nt	nt
Cc1ccc(S(=O)(=O)N2CCOCC2)cc1C(=O)Nc1ccccc1-c1nc2ccccc2[nH]1	7	nt	nt	nt	nt	nt
COc1ccc(NC(=O)c2cc3c(C)nn(CC(C)C)c3s2)cc1S(=O)(=O)N1CCOCC1	-5	nt	nt	nt	nt	nt
Cc1noc(C)c1CSc1nc2ccccc2c(=O)n1-c1ccccc1	-5	17%	3.5µM*	-1%	i	-2%
